Assay outcomes deposited in PubChem BioAssay by National Center for Advancing Translational Sciences (NCATS).
This is a sample that favours compounds with a hit; in the whole collection about 4.7% have one here.
D1 agonist – human D1 receptor agonism. AID 504660. 1% of 360,000 active. P21728. activation, % at 2 µM. HEK293 T-REx D1 cells, calcium flux, agonist mode; note: 0% is about no effect
Target sequence (P21728 whole entry, looked up): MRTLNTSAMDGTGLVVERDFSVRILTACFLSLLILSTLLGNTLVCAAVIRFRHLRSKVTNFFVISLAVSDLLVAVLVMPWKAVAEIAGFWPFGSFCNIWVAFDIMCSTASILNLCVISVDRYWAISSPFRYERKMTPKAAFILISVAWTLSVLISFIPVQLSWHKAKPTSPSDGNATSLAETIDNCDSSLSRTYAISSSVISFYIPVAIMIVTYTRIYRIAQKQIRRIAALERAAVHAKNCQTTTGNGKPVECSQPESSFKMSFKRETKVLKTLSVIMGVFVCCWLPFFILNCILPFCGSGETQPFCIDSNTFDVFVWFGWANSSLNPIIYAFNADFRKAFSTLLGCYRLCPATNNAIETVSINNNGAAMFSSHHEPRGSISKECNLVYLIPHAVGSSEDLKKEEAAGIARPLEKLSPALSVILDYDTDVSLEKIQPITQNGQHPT
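Agonism was scored from calcium flux recorded over 180 s (1 read/s) after pintool compound addition, following a 10-cycle baseline. Cells were inducible force-coupled HEK293 TREx D1, plated overnight at 30 C and loaded with no-wash calcium dye.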
D1 antagonist – antagonists of human D1 dopamine receptor; HEK293 TREx D1 cells, calcium flux, dopamine EC80; hits give low values; 3.2% of 360,000 active; P21728; activity change, negative = inhibition, % at 10 µM; in the data active = activity change below about -30%; note: % is set by controls: 0 for no effect and ±100 for the full control effect
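After overnight tetracycline induction at 30 C, force-coupled D1 HEK293 cells took up a no-wash calcium dye at room temperature. Compounds were added and monitored 180 s, and the response to EC80 dopamine was then recorded.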
TRHR PAM – allosterically enhances the human TRH receptor; 0.66% of 360,000 active; enhancement, % at 2 µM; TRHR cells, fluo-8 calcium fluorescence, EC20 TRH enhancement; AID 493056; P34981; in the data active = enhancement above about 30%; note: 0% is about no effect
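Enhancer read-out: after compound pinning and an initial kinetic agonist-mode read, an EC20 of TRH (10 nM final) was injected and fluo-8 calcium signal (Ex 480/Em 530) followed at 1 s/cycle for 100 cycles in TRHR-expressing cells.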
TRHR ag – activates the human TRH receptor; P34981; TRHR cells, calcium flux fluo-8, FDSS agonist mode; activation, % at 2 µM; 0.18% of 360,000 active; note: 0% is about no effect
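Fluo-8-loaded TRHR cells; 10 s baseline, compound added, kinetic Ca2+ fluorescence read 1/s, agonist mode.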
D1 PAM – potentiators of human D1 dopamine receptor | HEK293 TREx D1 cells, calcium flux, dopamine EC20 potentiation | 0.036% of 360,000 active | potentiation, % at 10 µM | P21728 | AID 504651; in the data active = potentiation above about 30%; note: 0% is about no effect
An asterisk follows results filed as active; / = not tested or not shown. Cut-off read from the data, not from the text of the source, unless noted: active = activation above about 30%; inactive = the rest.

SMILES | D1 agonist | D1 antagonist | TRHR PAM | TRHR ag | D1 PAM
O=C(CN1CCN(Cc2ccccc2Cl)C1=O)NCCc1ccc(Cl)cc1 | 3 | -33* | -8 | -1 | -1
COc1ccc(NS(=O)(=O)c2ccc(NC(=O)c3ccccn3)cc2)cc1 | 11 | -39* | 3 | 0 | -9
O=C(O)CCC(=O)N1N=C(c2cccs2)CC1c1cn(-c2ccccc2)nc1-c1ccccc1 (stereo not given) | 1 | 11 | 34* | 0 | -1
Cc1cccc(COC(=O)Nc2ccc(NC(=O)c3ccccc3Cl)cc2)c1 | 9 | -56* | 7 | 0 | -8
CC(C)/C=C/CN1CCCC(N2CCN(c3cccc(Cl)c3)CC2)C1 (stereo not given) | 6 | -37* | 0 | 1 | -7
O=C1C2C3C=CC(C4CC34)C2C(=O)N1/N=C/c1c[nH]c2ccccc12 (stereo not given) | 1 | -23 | -1 | -1 | -1
CC1(C)CN=c2s/c(=C\c3ccc(Cl)cc3)c(=O)n2C1 | 33* | 8 | 5 | 2 | -7
O=C(COC(=O)c1ccccc1Br)Nc1ccc2[nH]c(=O)[nH]c2c1 | 3 | 21 | 6 | 0 | 2
O=S(=O)(Nc1ccccc1O)c1cccc2cccnc12 | 13 | -35* | 0 | 1 | -12
CCCn1c(CCC(=O)Nc2ccc(OCC)cc2)nc2cccnc21 | -1 | -6 | 21 | -2 | -3
COc1ccc(S(=O)(=O)N(CC(=O)NCCSc2ccccc2)c2ccc(C)cc2)cc1 | 32* | 3 | -3 | 3 | -2
CCOc1cccc2cc(S(=O)(=O)c3ccccc3F)c(=O)oc12 | 2 | 1 | -11 | 0 | 2
c1csc(-c2noc(COc3ccc4c(c3)CCCC4)n2)c1 | 27 | -39* | 10 | 0 | -2
COc1cccc(CN2CCNC(=O)C2CC(=O)NCCn2ccc3ccccc32)c1OC (stereo not given) | 1 | -85* | -1 | 0 | -7
CN(C)c1ccc2c3c(cccc13)C(=O)N(c1ccccc1)C2=O | 22 | -6 | -1 | 18 | 1
Cc1nc(-c2ccccc2)sc1C(=O)CSc1ccc(Br)cc1 | 11 | -36* | 2 | 2 | -2
O=C(N/N=C/c1ccc(O)cc1)c1csc2ccccc12 | 1 | -57* | -6 | 0 | -2
COc1cccc(-n2c(=O)c3sc4ccccc4c3n(CC(=O)Nc3ccc(F)cc3F)c2=O)c1 | 11 | 13 | 11 | 1 | -3
CN(C)CCNc1nc2sc3c(c2c(=O)n1CCc1ccccc1)CCCCC3 | 106* | -35* | 2 | 8 | 0
COc1ccccc1NC(=O)c1nc(S(=O)(=O)Cc2ccccc2)ncc1Cl | 4 | -38* | -10 | -1 | -8
COC(=O)Cn1ccc2cc(S(=O)(=O)N3CCCCCC3)ccc21 | 2 | 8 | -4 | 0 | -9
COc1ccc(-c2nnnn2C)cc1S(=O)(=O)NCc1ccccc1 | 3 | -55* | -2 | 0 | 0
CC(C)(C)OC(=O)NCCCCCc1nnc(SCc2cccc(F)c2)o1 | 18 | -36* | -5 | 1 | -8
Cc1ccc2c(c1)C(c1ccncc1)=NNC(c1ccc(F)cc1)=N2 | 0 | -39* | 4 | 0 | -10
c1cncc(-c2nn[nH]n2)c1 | 3 | -1 | 40* | 0 | 6
SMILES | D1 agonist | D1 antagonist | TRHR PAM | TRHR ag | D1 PAM
OCC[C@@H]1C[C@H](O)[C@@H](O)[C@@]2(Cc3ccccc3CO2)O1 | 0 | -69* | 25 | 1 | 0
O=c1oc2cc(O[C@@H]3OC[C@@H](O)[C@H](O)[C@H]3O)ccc2c2ccccc12 | 2 | -14 | 4 | 1 | 6
COc1ccccc1CCN1COc2c(cc3c(C)c(C)c(=O)oc3c2C)C1 | 8 | -31* | 1 | -2 | 0
COc1cccc(NC(=O)C2CCN(c3ccc(Sc4ccc(C)cc4)nn3)CC2)c1 | 2 | -2 | 12 | 0 | 1
CCCCC1CCC(C(=O)N2CC(=O)Nc3ccc(Cl)cc3C2c2ccc(F)cc2)CC1 (stereo not given) | 0 | -9 | 3 | 0 | -1
Cc1cc(C)c2oc(-c3cccc(NC(=O)c4cc5ccccc5o4)c3)nc2c1 | 0 | 6 | 5 | -1 | -2
Cc1ccc(NC2CCCN(C(=O)c3ccc(-n4ccnc4)cc3)C2)cc1C (stereo not given) | 1 | -2 | -1 | 0 | -8
CCC(=O)Nc1ccc(C)cc1-c1nc2ccccc2n(CC(=O)c2ccc(C)cc2)c1=O | 0 | 8 | 1 | 0 | -2
CN=c1c([N+](=O)[O-])nn(-c2ccc3c(c2)OCCO3)n1O | 3 | 3 | -1 | 0 | 0
CC(C)C(NS(=O)(=O)c1cccc2cccnc12)C(=O)Nc1ccc(OC(F)(F)F)cc1 (stereo not given) | 12 | -22 | -8 | 1 | -7
O=C(Nc1ccc(NC(=O)c2ccccc2Br)cc1)c1ccccc1 | 4 | -16 | -2 | 1 | -3
CCCC(=O)Nc1ccc2c(c1)nc(CN1CCN(C(=O)OCC)CC1)n2C(C)C | -3 | 4 | 12 | -3 | 2
O=C(Cc1ccccc1)Nc1ccccc1C(=O)N1CCCCC1 | 1 | 6 | -4 | 0 | -2
CCN(CC)CCNC(=O)Cc1nn(CC)c(=O)c2ccccc12 | 4 | 19 | -1 | 0 | -6
COC(=O)C1=NN(C(=O)c2cccc(Cl)c2)C(O)(C(C)(C)C)C1 (stereo not given) | 31* | -15 | 6 | 6 | -7
O=C(CN1CCCC1)Nc1nc(-c2ccc3c(c2)CCN3C(=O)c2ccccc2F)cs1 | 8 | -87* | -4 | 0 | -8
O=C(CNS(=O)(=O)c1ccccc1)OCC(=O)c1ccc(F)cc1 | 2 | 4 | 1 | -1 | -2
O=[N+]([O-])c1ccc2nc(SCc3cn4ccccc4n3)[nH]c2c1 | 3 | -16 | -5 | 0 | 0
CNc1nc(-c2ccc3c(c2)CCN3C(=O)c2cccc(F)c2)cs1 | 3 | -18 | -9 | -1 | -4
COc1ccc(C(C)=O)cc1Cn1nc(C)c([N+](=O)[O-])c1C | 1 | -1 | -6 | 0 | -4
COc1cccc(-c2ncc3ccccc3c2COC(=O)c2ccc(Br)cc2)c1 | 2 | / | 1 | 1 | -1
Cc1ccc(C)c(N2CCN(CCCNC(=O)C3COc4ccccc4C3)CC2)c1 (stereo not given) | 63* | -26 | -6 | 1 | 0
